M18AAP inhibitor: PfM18AAP inhibitors, malaria aminopeptidase, primary screen, biochemical, QFRET, recombinant enzyme. AID 1822, 2009. M18 aspartyl aminopeptidase (Plasmodium falciparum 3D7). H-Glu-NHMec fluorogenic cleavage. actives 1.2% (n = 290,000). inhibition, % at 7.35 µM;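 active = inhibition above the campaign mean inhibition over all tested compounds plus 3 SD, cut at about 28% in these data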
ALR inh: inhibitors of human ALR sulfhydryl oxidase, primary screen, biochemical, H2O2 detection, HRP-luminol luminescence, single point. AID 485317, 2010. purified ALR, DTT oxidation. actives 3.8% (n = 290,000). inhibition, % (concentration not given with the values). FAD-linked sulfhydryl oxidase ALR (Homo sapiens), P55789;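 active = mean replicate inhibition above about 79%, with every replicate also reaching it, limit read from the data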
Target sequence (P55789 whole entry, looked up): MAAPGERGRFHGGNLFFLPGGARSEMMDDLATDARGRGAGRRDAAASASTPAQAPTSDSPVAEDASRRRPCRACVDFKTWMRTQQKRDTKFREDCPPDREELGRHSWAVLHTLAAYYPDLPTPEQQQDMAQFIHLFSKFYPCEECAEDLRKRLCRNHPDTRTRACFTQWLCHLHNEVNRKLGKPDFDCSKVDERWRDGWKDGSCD
PHOSPHO1 inh: PubChem AID 1565; inhibition, % at 13.3 µM; actives 1.1% (n = 290,000); Phosphoethanolamine/phosphocholine phosphatase (Homo sapiens), Q8TCT1; recombinant PHOSPHO1, absorbance phosphatase assay; in the data active = inhibition above about 60%
Target sequence (Q8TCT1 whole entry, looked up): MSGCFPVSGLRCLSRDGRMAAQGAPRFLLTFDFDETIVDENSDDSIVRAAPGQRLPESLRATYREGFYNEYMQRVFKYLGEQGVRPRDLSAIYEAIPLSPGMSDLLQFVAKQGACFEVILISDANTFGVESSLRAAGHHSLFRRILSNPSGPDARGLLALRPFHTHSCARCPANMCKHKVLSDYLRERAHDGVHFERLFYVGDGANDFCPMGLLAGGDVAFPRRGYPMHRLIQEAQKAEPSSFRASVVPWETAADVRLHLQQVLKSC
PfGluPho inh: PfG6PD enzyme inhibitors, primary screen, biochemical, fluorescence intensity, uHTS. PfGluPho enzyme, NADPH resazurin-diaphorase fluorescence. inhibition, % at 20 µM. actives 0.78% (n = 350,000). AID 504690, 2011;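 active = inhibition reaching at least a set limit at 20 µM in the primary screen, cut at about 59% in these data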
H9c2 protect: cardioprotection against H2O2-induced cell death, primary screen, uHTS, H9c2 cells, ATPLite luminescence; protection from H2O2 cell death, % at 20 µM; H9c2 cardiomyocytes, H2O2 injury protection, 2 h; AID 588492, 2011; actives 0.63% (n = 360,000);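 active = compounds giving at least 50% protection of heart cells from peroxide-induced death in the single-dose screen, raw or plate-pattern-corrected value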
A number is an active result. This is a sample that favours compounds with a hit; in the whole collection about 5.6% have one here.

For COC(=O)c1sc(NC(=O)c2c(-c3ccccc3)noc2C)nc1C the results were M18AAP inhibitor inactive, ALR inh inactive, PHOSPHO1 inh 65.8, PfGluPho inh inactive and H9c2 protect inactive.
`NC(=O)c1cccc2c1C(=O)N(C1CCCCC1)C2` gave M18AAP inhibitor inactive, ALR inh inactive, PHOSPHO1 inh inactive, PfGluPho inh inactive and H9c2 protect 78.
Screening N#Cc1cccc(NC(=O)CNC(=O)Cc2ccccc2)c1 returned M18AAP inhibitor inactive, ALR inh inactive, PHOSPHO1 inh inactive, PfGluPho inh inactive and H9c2 protect inactive.
O=C(CSc1ncnc2nc[nH]c12)c1ccc(Cl)cc1 was read as M18AAP inhibitor inactive, ALR inh 87, PHOSPHO1 inh inactive, PfGluPho inh inactive and H9c2 protect inactive.
CSc1sccc1/C=N/O was read as M18AAP inhibitor inactive, ALR inh inactive, PHOSPHO1 inh inactive, PfGluPho inh inactive and H9c2 protect inactive.
Cc1cccc(C(=O)Nc2scc(CC(C)C)c2C(=O)O)c1 was read as M18AAP inhibitor inactive, ALR inh 96, PHOSPHO1 inh inactive, PfGluPho inh inactive and H9c2 protect inactive.
`Nc1ncnc2c(C3OC(CO)C(O)C3O)scc12` (stereo not given) gave PfGluPho inh inactive and H9c2 protect inactive.
C/C(=N/NC(=O)Cc1c(C)[nH][nH]c1=O)c1ccc(O)cc1 was read as M18AAP inhibitor inactive, ALR inh 98, PHOSPHO1 inh inactive, PfGluPho inh inactive and H9c2 protect inactive.
`CC(C)CCN1C(=O)c2ccc(C(=O)Nc3ccccc3C(=O)O)cc2C1=O` gave M18AAP inhibitor inactive, ALR inh 98, PHOSPHO1 inh inactive, PfGluPho inh inactive and H9c2 protect inactive.
COc1cc(/C=C(\C#N)c2nc3c(s2)CCCC3)ccc1O was read as M18AAP inhibitor inactive and PHOSPHO1 inh inactive.
`O=C(CC1Oc2ccccc2NC1=O)NCCc1ccccc1` (stereo not given) gave M18AAP inhibitor inactive, ALR inh 86, PHOSPHO1 inh inactive, PfGluPho inh inactive and H9c2 protect inactive.
S=c1[nH]nc(COc2ccc(Cl)cc2)n1-c1ccc(Cl)cc1 was read as M18AAP inhibitor inactive, ALR inh 84.9, PHOSPHO1 inh inactive, PfGluPho inh inactive and H9c2 protect inactive.
CC(=O)N1CC(=O)N=C1SCC(=O)Nc1nc(C)c(-c2ccccc2)s1 was read as M18AAP inhibitor inactive, ALR inh 98, PHOSPHO1 inh inactive, PfGluPho inh inactive and H9c2 protect inactive.
For CC1(C)CC(=O)c2cnn(-c3nc4ccccc4[nH]3)c2C1 the results were M18AAP inhibitor inactive, ALR inh 94, PHOSPHO1 inh inactive, PfGluPho inh inactive and H9c2 protect inactive.
O=c1cc(-c2ccccc2)[nH]c2ccccc12 was read as M18AAP inhibitor inactive, PHOSPHO1 inh inactive, PfGluPho inh inactive and H9c2 protect inactive.
Screening COC(=O)Nc1ccc(S(=O)(=O)N2CCC(C(=O)NCc3ccc4c(c3)OCO4)CC2)cc1 returned ALR inh inactive, PfGluPho inh inactive and H9c2 protect inactive.
COC(=O)C1=C/C=C\CN(C(c2ccccc2)c2ccccc2)/C=C\1C(=O)OC was read as PfGluPho inh inactive and H9c2 protect inactive.
For CC(=O)c1cc2ccc(O)cc2oc1=O the results were M18AAP inhibitor inactive, PHOSPHO1 inh inactive, PfGluPho inh inactive and H9c2 protect inactive.
For COCCn1nnnc1SCC(=O)NCc1ccc2c(c1)OCO2 the results were M18AAP inhibitor inactive, ALR inh 96, PHOSPHO1 inh inactive, PfGluPho inh inactive and H9c2 protect inactive.
Cc1cc(C(=O)NN=C2CCCC2)c2ccccc2n1 was read as PfGluPho inh inactive and H9c2 protect inactive.
Cc1ccc(NC(=O)CSc2nc3nc(C)c(Br)cc3[nH]2)cc1F was read as M18AAP inhibitor inactive, ALR inh inactive, PHOSPHO1 inh inactive, PfGluPho inh inactive and H9c2 protect inactive.
COc1ccccc1NC(=O)CSCC(N)=O was read as M18AAP inhibitor inactive, ALR inh 94, PHOSPHO1 inh inactive, PfGluPho inh inactive and H9c2 protect inactive.
For COc1cc(/C(C)=N\NC(=O)CSc2nc3ccccc3n2C)ccc1O the results were M18AAP inhibitor inactive, ALR inh 99, PHOSPHO1 inh inactive, PfGluPho inh inactive and H9c2 protect inactive.
Screening Cc1ccc(-c2c(C(=O)O)c(C(=O)O)c3n2CSC3)cc1 returned M18AAP inhibitor inactive, ALR inh 93, PHOSPHO1 inh inactive, PfGluPho inh inactive and H9c2 protect inactive.
`O=C(CC1CC1)Nc1ccc2c(c1)[C@@H]1C[C@H](CC(=O)NC3CCCC3)O[C@@H](CO)[C@@H]1O2` gave PfGluPho inh inactive and H9c2 protect inactive.
Screening O=C(CNc1cccc([N+](=O)[O-])c1)N1CCN(S(=O)(=O)c2ccc(Cl)cc2)CC1 returned PfGluPho inh inactive and H9c2 protect inactive.
Screening Cc1occc1C(=O)NCc1ccccc1 returned M18AAP inhibitor inactive, ALR inh inactive, PHOSPHO1 inh inactive, PfGluPho inh inactive and H9c2 protect inactive.
COC(=O)C(C(=O)OC)c1ncc(C(F)(F)F)cc1Cl was read as M18AAP inhibitor inactive, ALR inh inactive, PHOSPHO1 inh inactive, PfGluPho inh inactive and H9c2 protect inactive.
For COc1ccc(NC(=O)COC(=O)C2CC2)c(OC)c1 the results were ALR inh inactive, PfGluPho inh inactive and H9c2 protect inactive.
Screening COc1cc(NC(=O)CSc2nc(=O)n(CCCN3CCOCC3)c3c2CCC3)cc(OC)c1 returned ALR inh 99, PfGluPho inh inactive and H9c2 protect inactive.
`CCOc1ccc(CCn2c(-c3ccco3)nc3ccccc3c2=O)cc1OCC` gave M18AAP inhibitor inactive, ALR inh inactive, PHOSPHO1 inh inactive, PfGluPho inh inactive and H9c2 protect 103.5.
O=C(O)CC/C(=N\Nc1ccccc1[N+](=O)[O-])c1cccs1 was read as M18AAP inhibitor inactive, ALR inh 98, PHOSPHO1 inh inactive, PfGluPho inh inactive and H9c2 protect inactive.
`CCNc1nc2c(cnn2C)c(=O)[nH]1` gave PfGluPho inh inactive and H9c2 protect inactive.
Screening CC1CCN(c2ccc3nnc(CCC(=O)N4CCN(c5ccccc5F)CC4)n3n2)CC1 returned M18AAP inhibitor inactive, ALR inh inactive, PHOSPHO1 inh inactive, PfGluPho inh inactive and H9c2 protect inactive.
`O=C(c1ccccc1)C(CCC(CN1CCOCC1)C(=O)c1ccccc1)CN1CCOCC1` (stereo not given) gave M18AAP inhibitor inactive, ALR inh 98, PHOSPHO1 inh inactive, PfGluPho inh inactive and H9c2 protect inactive.
